The values below come from PubChem BioAssay (Tox21).

Results filed as inconclusive are left out. Active and inactive are the calls of the source. Unless noted, calls follow the shape of the dose curve; as a rule, active = well fitted curve in the direction sought with a large enough effect in the repeat runs; inconclusive = weak or mixed curves; inactive = no such curve, though single readings can be large; an effect the other way counts as inactive or inconclusive.

Assay [1] in a line: qHTS assay to identify small molecule antagonists of the sonic hedgehog signaling (Shh) pathway (AID 1259369; calls by dose curve; also: nearly all actives have a fitted effect of over 45% in size; also: potency is read from the fitted curve at half-maximal effect). The gist of the method: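 Inhibition of Shh signalling is measured as reduced Gli1-response-element firefly luciferase output in an NIH/3T3-derived stable reporter clone stimulated with conditioned medium for 24hr.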
Background: Quantitative high-throughput screening tests each substance at several concentrations.

Assay [2] can be described thus: qHTS assay to identify small molecule agonists of the estrogen receptor beta (ER-beta) signaling pathway - cell viability counter screen (AID 1259380). Also: nearly all actives have a fitted effect of over 30% in size. Also: potency is read from the fitted curve at half-maximal effect. The procedure, abridged:
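Same-well viability counter screen. Cells: ER-beta-UAS-bla HEK293T, plated 6 hr before compound, in 2% charcoal-stripped FBS. Compound exposure 16 hr, 37C; viability by CellTiter-Glo luminescence after 30 min at room temperature.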

In assay [3] the target is Thyrotropin receptor (Homo sapiens) (UniProt P16473). The assay is described as follows: qHTS assay to identify small molecule antagonists of the thyroid stimulating hormone receptor (TSHR) signaling pathway (AID 1259385; calls by dose curve; also: nearly all actives have a fitted effect of over 20% in size; also: potency is read from the fitted curve at half-maximal effect). The gist of the method:
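TSHR-HEK293 cells (800/well) plated 18 h, then compounds with Ro20-1724 and TSH at 1.5 ng/mL final, 30 min at room temperature. cAMP quantified by HTRF (cAMP-d2/anti-cAMP-cryptate, 1 h); 15 concentrations in triplicate.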

A short description of assay [4]: qHTS assay to identify small molecule agonists of the estrogen receptor alpha (ER-alpha) signaling pathway in the presence of an antagonist - cell viability counter screen (AID 1259386).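 Also: cells exposed to compounds for 22 h at 37 °C before the viability read; nearly all actives have a fitted effect of over 30% in size.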 Also: potency is read from the fitted curve at half-maximal effect. The procedure, abridged: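 Cells are starved of estrogens for 5 days in charcoal-stripped serum, seeded for 24hr and co-treated with ICI-182,780 (10.0nM final) and test compounds. After 22hr at 37C, viability is read as CellTiter-Fluor fluorescence.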

Assay [5] can be described thus: qHTS assay to identify small molecule antagonists of the progesterone receptor (PR) signaling pathway - cell viability counter screen (AID 1346798). Also: nearly all actives have a fitted effect of over 50% in size. Also: potency is read from the fitted curve at half-maximal effect. The gist of the method: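 Cytotoxicity read as CellTiter-Glo luminescence (30 min, room temperature) in the same wells as the beta-lactamase readout. HEK293T PR-UAS-bla cells in charcoal-stripped 2% FBS received compound and R5020, then 16 h at 37C, 5% CO2.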

The nature of assay [6]: qHTS assay to identify small molecule antagonists of the TGF-beta/Smad signaling pathway - cell viability counter screen (AID 1346824). Also: nearly all actives have a fitted effect of over 50% in size. Also: potency is read from the fitted curve at half-maximal effect. The procedure, abridged: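 SBE-bla HEK 293T cells, incubated overnight, then compound plus 0.25 ng/mL TGF-beta1 (stock added) for 5 hr at 37 C. Viability was read in the same wells by CellTiter-Glo luminescence after 30 min at room temperature.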

Assay [7] in a line: qHTS assay to identify small molecule agonists of the TGF-beta/Smad signaling pathway - cell viability counter screen (AID 1346829). Also: nearly all actives have a fitted effect of over 45% in size. Also: potency is read from the fitted curve at half-maximal effect. The gist of the method:
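Luminescence from CellTiter-Glo, read after a 30 min room-temperature incubation, gives cell viability of SBE-bla HEK 293T cells treated 5 hr with compounds at 37 C.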

Assay [8] in a line: qHTS assay to identify small molecule antagonists of the estrogen receptor beta (ER-beta) signaling pathway - cell viability counter screen (AID 1259382). Also: nearly all actives have a fitted effect of over 55% in size. Also: potency is read from the fitted curve at half-maximal effect. The gist of the method:
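Following a 6 hr plating period, HEK293T cells carrying a UAS-driven beta-lactamase reporter under ER-beta control received compounds and 1nM E2 (final). After 16 hr at 37C and 2 hr substrate loading, CellTiter-Glo luminescence indicated viability.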

A short description of assay [9]: qHTS assay to identify small molecule agonists or antagonists of the thyroid stimulating hormone receptor (TSHR) signaling pathway - wild type cell line counter screen (AID 1259384; calls by dose curve). The procedure, abridged: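 Wild-type Hek293 cells, 800/well, 18 h at 37C, then compound with Ro20-1724 for 30 min RT. cAMP by HTRF (cAMP-d2/anti-cAMP cryptate), 1 h RT, fluorescence read. 15 concentrations, triplicates.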

The nature of assay [10]: qHTS assay to identify small molecule agonists of the progesterone receptor (PR) signaling pathway - cell viability counter screen (AID 1346799; calls by dose curve; also: nearly all actives have a fitted effect of over 45% in size; also: potency is read from the fitted curve at half-maximal effect). The gist of the method:
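Cytotoxicity measured by CellTiter-Glo luminescence (30 min, RT) in the same wells as the PR beta-lactamase agonist read. Those HEK293T cells had 16 h compound treatment at 37 C in 2% charcoal-stripped FBS medium.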

The nature of assay [11]: qHTS assay to identify small molecule agonists of the TGF-beta/Smad signaling pathway (AID 1346859; active = well fitted activation curve with a large enough effect in the signal ratio in the repeat runs, not every such curve was filed as active; the % refers to the signal ratio; also: series mostly up to about 77 µM). The gist of the method:
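Fluorescence (ex 405 nm; em 460 and 530 nm) was read 2 h after LiveBLAzer FRET substrate at RT. The preceding compound treatment of overnight-plated SBE-bla HEK293T cells lasted 5 h at 37 C.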

For assay [12], the target named is Thyrotropin-releasing hormone receptor (Homo sapiens) (UniProt P34981). The assay is described as follows: qHTS assay to identify small molecule antagonists of the thyrotropin-releasing hormone receptor (TRHR) signaling pathway (AID 1346877; active = well fitted inhibition curve with a large enough effect in the repeat runs, not every such curve was filed as active; also: series mostly up to about 51 µM). The gist of the method: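 Cells (TRHR-HEK293) are plated and kept 18 h at 37 °C/5% CO2. A calcium-sensitive dye is added for 2 h, compound follows for 5 min at room temperature, and TRH is then given at 1 nM final.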
Sequence of Thyrotropin-releasing hormone receptor (Homo sapiens) (P34981 whole entry, looked up): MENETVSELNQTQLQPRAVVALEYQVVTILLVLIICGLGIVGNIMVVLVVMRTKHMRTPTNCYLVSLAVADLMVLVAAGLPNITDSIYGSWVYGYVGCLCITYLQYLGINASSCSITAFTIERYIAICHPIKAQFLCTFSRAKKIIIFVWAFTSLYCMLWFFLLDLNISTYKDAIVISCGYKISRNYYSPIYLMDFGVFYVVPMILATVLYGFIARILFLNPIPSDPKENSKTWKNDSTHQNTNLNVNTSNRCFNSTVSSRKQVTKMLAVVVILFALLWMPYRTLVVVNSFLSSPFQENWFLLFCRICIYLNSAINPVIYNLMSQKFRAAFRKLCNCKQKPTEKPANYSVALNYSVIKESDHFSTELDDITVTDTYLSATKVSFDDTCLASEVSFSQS

Assay [13] has the same target. The assay is described as follows: qHTS assay to identify small molecule agonists of the thyrotropin-releasing hormone receptor (TRHR) signaling pathway (AID 1346891; calls by dose curve; also: series mostly up to about 58 µM). The procedure, abridged:
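Agonist-mode intracellular calcium readout: kinetic fluorescence over 3 min at 1 s intervals after compound addition to TRHR-HEK293 cells (18 h seeded, 2 h dye-loaded at 37 C). Fifteen concentrations, triplicates.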

Assay [14] deals with Estrogen receptor (Homo sapiens) (UniProt P03372). The assay is described as follows: qHTS assay to identify small molecule agonists of the estrogen receptor alpha (ER-alpha) signaling pathway in the presence of an antagonist (AID 1259383; calls by dose curve; also: top concentration of the series differs between compounds; nearly all actives have a fitted effect of over 15% in size). The gist of the method:
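Cells are hormone-deprived for 5 days (charcoal-stripped FBS, no phenol red), plated for 24hr, spiked with 10.0nM ICI-182,780, then dosed at 15 concentrations. After 22hr at 37C, ONE-Glo luminescence reports ERE-luciferase activity.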

Assay [15] deals with Estrogen receptor beta (Homo sapiens) (UniProt Q92731). The assay is described as follows: qHTS assay to identify small molecule agonists of the estrogen receptor beta (ER-beta) signaling pathway (AID 1259377; active = well fitted activation curve with a large enough effect in the signal ratio in the repeat runs, not every such curve was filed as active; the % refers to the signal ratio). The procedure, abridged: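 Ratiometric beta-lactamase FRET read-out came after 2 h substrate loading at room temperature. It followed 16 h compound treatment at 37C of GripTite HEK293T cells carrying a UAS-bla reporter, plated in 2% charcoal-stripped FBS medium.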
Sequence of Estrogen receptor beta (Homo sapiens) (Q92731 whole entry, looked up): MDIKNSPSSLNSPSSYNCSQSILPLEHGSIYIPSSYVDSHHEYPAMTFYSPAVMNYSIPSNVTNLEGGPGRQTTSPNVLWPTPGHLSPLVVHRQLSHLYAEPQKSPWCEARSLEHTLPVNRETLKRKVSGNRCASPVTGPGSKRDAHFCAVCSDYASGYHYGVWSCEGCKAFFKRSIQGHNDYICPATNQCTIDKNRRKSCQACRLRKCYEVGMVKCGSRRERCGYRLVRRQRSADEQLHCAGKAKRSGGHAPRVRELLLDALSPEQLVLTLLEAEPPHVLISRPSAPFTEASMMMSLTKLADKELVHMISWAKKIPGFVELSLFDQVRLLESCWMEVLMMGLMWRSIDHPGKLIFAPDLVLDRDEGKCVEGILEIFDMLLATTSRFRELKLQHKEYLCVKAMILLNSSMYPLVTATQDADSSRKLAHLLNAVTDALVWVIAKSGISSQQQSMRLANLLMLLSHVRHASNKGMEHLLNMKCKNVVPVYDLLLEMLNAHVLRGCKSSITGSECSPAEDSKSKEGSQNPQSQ

A short description of assay [16]: qHTS assay to identify small molecule agonists of the androgen receptor (AR) signaling pathway in the presence of an antagonist - cell viability counter screen (AID 1259379).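 Also: MDA-kb2 human breast cancer cells carrying an MMTV luciferase reporter; series mostly up to about 92 µM; nearly all actives have a fitted effect of over 25% in size.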 The gist of the method:
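Fluorescence from CellTiter-Fluor, added after 15 hr and read 1 hr later, gave cell viability. Cells were MDA-kb2 exposed to compounds (15 concentrations) in the presence of 3.0uM nilutamide at 37C, 0% CO2.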

Assay [17] deals with Androgen receptor (Homo sapiens) (UniProt P10275). The assay is described as follows: qHTS assay to identify small molecule agonists of the androgen receptor (AR) signaling pathway in the presence of an antagonist (AID 1259381; calls by dose curve; also: nearly all actives have a fitted effect of over 15% in size; also: potency is read from the fitted curve at half-maximal effect). The procedure, abridged:
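Cells are MDA-kb2 (human breast carcinoma, MMTV-luc, AR/GR responsive). Nilutamide is present at 3.0uM final throughout; compounds are added at 15 concentrations and incubated 16hr at 37C before ONE-Glo luminescence detection.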

The target of assay [18] is Progesterone receptor (Homo sapiens) (UniProt P06401). In words: qHTS assay to identify small molecule agonists of the progesterone receptor (PR) signaling pathway (AID 1346784; calls by dose curve; also: nearly all actives have a fitted effect of over 30% in size). The procedure, abridged:
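Agonist qHTS: compounds pinned onto 3,000 PR-UAS-bla HEK 293T cells per well in charcoal-stripped serum medium, 16hr at 37C, then beta-lactamase activity measured by LiveBLAzer FRET fluorescence after 2 hours at room temperature.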

Assay [19] has the same target. In words: qHTS assay to identify small molecule antagonists of the progesterone receptor (PR) signaling pathway (AID 1346795; active = well fitted inhibition curve with a large enough effect in the signal ratio in the repeat runs, not every such curve was filed as active; the % refers to the signal ratio; also: potency is read from the fitted curve at half-maximal effect). The procedure, abridged: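 Antagonist mode with agonist R5020 at 1 nM final and 16 hr incubation at 37C. Reporter was beta-lactamase driven by UAS in HEK293T (PR-UAS-bla), 2% charcoal-stripped serum; signal from LiveBLAzer FRET substrate, 2 hr at room temperature.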

Sequence of Androgen receptor (Homo sapiens) (P10275 whole entry, looked up): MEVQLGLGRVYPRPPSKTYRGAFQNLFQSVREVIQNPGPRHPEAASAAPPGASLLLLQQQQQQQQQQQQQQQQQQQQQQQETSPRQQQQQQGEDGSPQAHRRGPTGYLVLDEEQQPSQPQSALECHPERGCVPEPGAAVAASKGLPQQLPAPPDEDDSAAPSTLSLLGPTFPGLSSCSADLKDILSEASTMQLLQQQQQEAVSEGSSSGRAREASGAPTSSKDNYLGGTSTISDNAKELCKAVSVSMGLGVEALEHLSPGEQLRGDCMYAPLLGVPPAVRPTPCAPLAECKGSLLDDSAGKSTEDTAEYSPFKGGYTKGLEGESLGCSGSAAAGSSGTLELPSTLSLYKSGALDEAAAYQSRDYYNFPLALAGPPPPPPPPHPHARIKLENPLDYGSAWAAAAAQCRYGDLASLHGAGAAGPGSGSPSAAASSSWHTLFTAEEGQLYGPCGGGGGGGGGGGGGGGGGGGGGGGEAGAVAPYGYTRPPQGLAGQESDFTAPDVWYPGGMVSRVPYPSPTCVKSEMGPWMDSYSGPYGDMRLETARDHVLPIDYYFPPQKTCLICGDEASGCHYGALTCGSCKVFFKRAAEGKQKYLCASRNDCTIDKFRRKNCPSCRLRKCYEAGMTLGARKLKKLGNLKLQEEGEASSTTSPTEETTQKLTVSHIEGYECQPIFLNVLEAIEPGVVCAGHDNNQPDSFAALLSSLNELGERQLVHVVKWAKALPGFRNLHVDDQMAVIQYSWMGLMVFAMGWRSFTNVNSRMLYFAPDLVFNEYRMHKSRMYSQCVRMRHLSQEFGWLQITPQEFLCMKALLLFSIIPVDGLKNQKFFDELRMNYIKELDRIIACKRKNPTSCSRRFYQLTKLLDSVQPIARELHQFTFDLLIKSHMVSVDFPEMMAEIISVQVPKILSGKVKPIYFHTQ
Sequence of Estrogen receptor (Homo sapiens) (P03372 whole entry, looked up): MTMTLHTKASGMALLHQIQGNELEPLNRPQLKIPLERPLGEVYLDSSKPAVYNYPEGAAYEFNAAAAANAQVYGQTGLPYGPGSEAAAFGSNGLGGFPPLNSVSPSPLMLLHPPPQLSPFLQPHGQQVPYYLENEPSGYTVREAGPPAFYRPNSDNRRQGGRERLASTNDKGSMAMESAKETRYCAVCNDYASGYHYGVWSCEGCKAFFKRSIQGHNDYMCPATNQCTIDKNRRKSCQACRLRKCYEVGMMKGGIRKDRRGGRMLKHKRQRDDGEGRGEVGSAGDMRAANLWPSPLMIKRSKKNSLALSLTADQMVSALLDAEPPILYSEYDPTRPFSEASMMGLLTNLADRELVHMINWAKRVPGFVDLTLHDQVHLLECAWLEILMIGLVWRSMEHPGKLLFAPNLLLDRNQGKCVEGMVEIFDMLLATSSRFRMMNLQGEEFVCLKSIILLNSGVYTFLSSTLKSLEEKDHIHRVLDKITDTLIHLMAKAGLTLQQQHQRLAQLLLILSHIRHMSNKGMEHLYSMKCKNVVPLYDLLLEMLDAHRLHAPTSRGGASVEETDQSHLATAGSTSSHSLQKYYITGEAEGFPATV
Sequence of Thyrotropin receptor (Homo sapiens) (P16473 whole entry, looked up): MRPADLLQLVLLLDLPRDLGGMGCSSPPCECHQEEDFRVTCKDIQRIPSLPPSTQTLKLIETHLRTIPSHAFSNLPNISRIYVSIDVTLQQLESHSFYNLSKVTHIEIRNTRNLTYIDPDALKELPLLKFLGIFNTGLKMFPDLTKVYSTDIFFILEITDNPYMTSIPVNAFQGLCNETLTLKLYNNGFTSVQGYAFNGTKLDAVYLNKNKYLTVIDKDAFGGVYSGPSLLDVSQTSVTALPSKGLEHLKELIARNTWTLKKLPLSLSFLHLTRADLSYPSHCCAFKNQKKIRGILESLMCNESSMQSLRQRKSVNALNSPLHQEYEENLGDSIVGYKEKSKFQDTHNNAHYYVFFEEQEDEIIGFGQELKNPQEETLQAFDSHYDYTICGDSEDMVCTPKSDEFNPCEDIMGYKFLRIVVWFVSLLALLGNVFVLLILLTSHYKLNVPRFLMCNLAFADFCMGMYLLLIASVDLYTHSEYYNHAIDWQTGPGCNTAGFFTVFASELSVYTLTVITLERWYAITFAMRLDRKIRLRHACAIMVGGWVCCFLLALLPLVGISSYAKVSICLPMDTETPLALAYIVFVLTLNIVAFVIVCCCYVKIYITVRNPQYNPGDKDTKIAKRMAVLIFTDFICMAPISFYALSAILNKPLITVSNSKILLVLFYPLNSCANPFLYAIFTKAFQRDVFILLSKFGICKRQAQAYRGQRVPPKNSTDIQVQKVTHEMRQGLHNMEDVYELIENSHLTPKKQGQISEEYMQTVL
Sequence of Progesterone receptor (Homo sapiens) (P06401 whole entry, looked up): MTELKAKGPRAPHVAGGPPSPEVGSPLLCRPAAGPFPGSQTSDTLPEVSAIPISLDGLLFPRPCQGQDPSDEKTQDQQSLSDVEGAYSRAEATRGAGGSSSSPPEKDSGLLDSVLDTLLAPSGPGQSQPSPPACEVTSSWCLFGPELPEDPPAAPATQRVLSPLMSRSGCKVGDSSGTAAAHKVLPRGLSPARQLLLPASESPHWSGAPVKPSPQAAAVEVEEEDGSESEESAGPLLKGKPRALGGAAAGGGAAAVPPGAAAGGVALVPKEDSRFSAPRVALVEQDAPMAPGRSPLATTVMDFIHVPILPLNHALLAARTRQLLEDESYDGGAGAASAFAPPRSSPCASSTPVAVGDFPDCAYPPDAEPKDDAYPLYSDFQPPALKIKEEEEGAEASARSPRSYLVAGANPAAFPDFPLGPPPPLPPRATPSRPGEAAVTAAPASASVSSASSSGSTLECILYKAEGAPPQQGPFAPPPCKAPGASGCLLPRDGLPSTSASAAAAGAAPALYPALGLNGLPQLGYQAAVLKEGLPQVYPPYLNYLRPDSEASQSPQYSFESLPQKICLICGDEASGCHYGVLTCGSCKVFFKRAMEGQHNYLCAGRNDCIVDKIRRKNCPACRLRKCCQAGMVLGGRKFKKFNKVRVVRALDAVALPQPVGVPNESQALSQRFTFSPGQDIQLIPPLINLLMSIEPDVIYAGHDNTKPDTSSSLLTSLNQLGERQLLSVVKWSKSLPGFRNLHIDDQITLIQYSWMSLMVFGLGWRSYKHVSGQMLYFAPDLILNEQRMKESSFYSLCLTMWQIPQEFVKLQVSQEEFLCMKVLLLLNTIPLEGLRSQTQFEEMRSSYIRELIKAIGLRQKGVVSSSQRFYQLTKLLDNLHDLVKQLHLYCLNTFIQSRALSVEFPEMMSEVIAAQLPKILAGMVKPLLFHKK

With `[Hg+2].[I-].[I-]`, the Potency is 0.545 µM (active) in [1]; 5.45 µM (active) in assay [2]; 43.3 µM (active) in [3]; 61.1 µM (active) in assay [4]; 6.11 µM (active) in assay [5]; 49 µM (active) in assay [6]. Besides, the Potency in assay [7] was 54.9 µM (active).
In the case of `Clc1ccc(CO/N=C(\Cn2ccnc2)c2ccc(Cl)cc2Cl)c(Cl)c1`, the Potency in [1] was 4.73 µM (active); in assay [2] it was 29.8 µM (active); in assay [8] it was 29.8 µM (active); in [3], 26.6 µM (active); in [5] it was 21.1 µM (active); in [10], 15 µM (active). For the same compound, the compound was classed as inactive in assay [9] and in [11]. Also, the Potency result in [6], in assay [7], in assay [12] and in [13] was “inactive” each time.
With `ClC1=C(Cl)[C@]2(Cl)[C@@H]3[C@@H]4C[C@@H]([C@H]5O[C@@H]45)[C@@H]3[C@@]1(Cl)C2(Cl)Cl`, the Potency in [1] was 21.7 µM (active). Moreover, the Potency result in assay [14] and in assay [4] was “inactive” throughout.
Turning to `COC(=O)N(C(=O)N1CO[C@@]2(C(=O)OC)Cc3cc(Cl)ccc3C2=N1)c1ccc(OC(F)(F)F)cc1`, the Potency result in assay [15], in assay [16], in [2], in assay [17], in assay [14] and in [3] was “inactive” in each case. In addition, the Potency entry in [4] and in assay [6] was “inactive” throughout. Moreover, the call in [11] was inactive.
On to `CCOP(=S)(OCC)SCS(=O)(=O)C(C)(C)C`, for which the Potency result in [15], in assay [16], in [2], in assay [17], in [14] and in assay [3] was “inactive” in each case. The Potency entry in assay [4], in assay [18], in [6], in assay [12] and in assay [13] was “inactive” each time. The outcome in assay [9] and in [11] was inactive. Moreover, the Potency in [19] was 68.6 µM (active).
`C=CCC1=C(C)C(OC(=O)C2C(C=C(C)C)C2(C)C)CC1=O` (centres undefined): the Potency in assay [1] was 16.3 µM (active); in [3], 61.1 µM (active). Besides, the Potency entry in [8], in [14], in [7] and in assay [12] was “inactive” in each case. Moreover, the compound was called inactive in [9] and in assay [11].
Regarding `Oc1ccccc1Br`, the Potency entry in assay [1], in assay [2], in assay [8], in assay [4], in assay [18] and in assay [5] was “inactive” each time. Moreover, the Potency result in assay [10], in assay [6] and in assay [7] was “inactive” each time. Moreover, the compound was classed as inactive in assay [11].
Take `ClC1=C(Cl)C2(Cl)C3C(Cl)C=CC3C1(Cl)C2(Cl)Cl` (centres undefined): the Potency entry in assay [15], in [16], in assay [14], in [3], in [18] and in assay [10] was “inactive” each time. Moreover, in assay [6], the Potency result is “inactive”. Moreover, the Potency in assay [2] is 61.4 µM (active). Moreover, the result in assay [11] was inactive.
Turning to `CC[C@H](C)[C@H]1O[C@]2(C=C[C@@H]1C)C[C@@H]1C[C@@H](C/C=C(\C)[C@@H](O[C@H]3C[C@H](OC)[C@@H](O[C@H]4C[C@H](OC)[C@@H](O)[C@H](C)O4)[C@H](C)O3)[C@@H](C)/C=C/C=C3\CO[C@@H]4[C@H](O)C(C)=C[C@@H](C(=O)O1)[C@]34O)O2`, the Potency in [1] was 16.1 µM (active); in assay [2] it was 18.1 µM (active); in assay [8], 25.6 µM (active). Moreover, in [9], the outcome was inactive. Moreover, the Potency result in [3], in assay [7], in assay [12] and in assay [13] was “inactive” throughout.
Take `CC1(C)CC/C(=C/c2ccc(Cl)cc2)C1(O)Cn1cncn1` (centres undefined): the Potency result in assay [15], in [16], in assay [8], in [14], in assay [6] and in assay [7] was “inactive” each time. Also, the Potency entry in assay [12] and in assay [13] was “inactive” throughout. Besides, the Potency in assay [2] was 6.08 µM (active); in assay [17] it was 17.1 µM (active). Further, in assay [9], the call was inactive.
As to `CCCCN(CCCC)C(=S)[S-].CCCCN(CCCC)C(=S)[S-].[Zn+2]`, the Potency was 4.85 µM (active) in assay [1]; 13.7 µM (active) in [2]; 24.3 µM (active) in assay [4]; 12.2 µM (active) in assay [19]; 43.2 µM (active) in assay [5]. For the same compound, the Potency result in [6] and in [7] was “inactive” throughout. Further, the compound was called inactive in [11].
